Measured values: PubChem BioAssay AID743395 (Broad Institute, 2014)
Hit rate of the full screen: of about 1,200 compounds, about 480 (40%) were called active. How the calls were made is not given here. The set was probably picked from earlier hits. The list is a sample of the results. Entries with a potency or affinity are not part of this list.

assay: HepG2 cell cytotoxicity, dose response, cytotoxicity control, CellTiter-Glo luminescence, cherry-pick, set 2 (AID 743395); settings: HepG2 viability, CellTiter-Glo ATP luminescence, 72 h; series mostly up to 26 µM

**Q.** Which outcome does the source give for `Cc1ccc(NC(=O)c2ccc(Cl)c(S(=O)(=O)Nc3c(C)n(C)n(-c4ccccc4)c3=O)c2)cc1Cl` here?
**A.** Its outcome is “inactive”.

**Q.** With `O=c1[nH]c(CN2CCN(c3ccc(O)cc3)CC2)nc2scc(-c3ccc(Cl)cc3)c12` as the compound, how does the outcome read?
**A.** Its outcome is “inactive”.

**Q.** With `CCOC(=O)N1CCN(C(=O)C2CCC(=O)N(CCCN3CCCC3=O)C2)CC1` (centres undefined) as the compound, how does the outcome read?
**A.** The outcome was “inactive”.

**Q.** Which outcome does the source give for `COc1ccc(Cl)cc1C(=O)NNC(=O)CCNS(=O)(=O)c1ccccc1` here?
**A.** The outcome was “inactive”.

**Q.** Which outcome does the source give for `COc1ccccc1NS(=O)(=O)c1ccc(C)c(C(=O)Nc2cc(C)on2)c1` here?
**A.** Its outcome is “inactive”.

**Q.** For `COC(=O)c1ccc(CS(=O)(=O)c2ccc(F)cc2)o1`, which outcome is on record?
**A.** Its outcome is “inactive”.

**Q.** For `Nc1[nH]nc2ncc3cc4ccccc4nc3c12`, which outcome is on record?
**A.** Its outcome is “inactive”.

**Q.** Which outcome does the source give for `Clc1cccc(-c2ccc(C=Nc3ccc(N4CCOCC4)cc3)o2)c1Cl` here?
**A.** The outcome was “inactive”.

**Q.** For `COC(=O)COc1cccc2c(=O)n(CC(=O)NCc3ccccc3)ccc12`, which outcome is on record?
**A.** Its outcome is “inactive”.

**Q.** Which outcome does the source give for `O=C(CN1CCOc2ccccc21)NCc1ccc(Cl)cc1` here?
**A.** The outcome was “inactive”.

**Q.** With `O=C(N/N=C/c1cccs1)c1cccc(NC(=O)c2ccccc2Cl)c1` as the compound, how does the outcome read?
**A.** The outcome was “inactive”.

**Q.** For `O=C(c1ccc(S(=O)(=O)NCC2CCCO2)cc1)N1CCN(c2cccc(Cl)c2)CC1` (centres undefined), which outcome is on record?
**A.** The outcome was “inactive”.

**Q.** For `O=C(CSc1nc2nn(-c3ccccc3)c(=O)c-2c2n1CCCCC2)Nc1ccc(OC(F)F)cc1`, which outcome is on record?
**A.** The outcome was “inactive”.

**Q.** Which outcome does the source give for `COc1cc(OC)c2c(-c3cccc(-c4ccc(OC)c(OC)c4)c3)cc(=O)oc2c1` here?
**A.** The outcome was “inactive”.

**Q.** For `COc1ccc(-c2c(C)cc3oc(=O)cc(-c4ccccc4)c3c2C)cc1OC`, which outcome is on record?
**A.** The outcome was “inactive”.

**Q.** For `COc1cc(OC)c2c(-c3cccc(-c4ccc(OC)c(F)c4)c3)cc(=O)oc2c1`, which outcome is on record?
**A.** The outcome was “inactive”.

**Q.** Which outcome does the source give for `Cc1ccc(-c2cccc(-c3cc(=O)oc4ccc(C(C)(C)C)cc34)c2)cc1` here?
**A.** The outcome was “inactive”.

**Q.** For `CN1C(=O)c2cccc3c(N)ccc(c23)C1=O`, which outcome is on record?
**A.** The outcome was “inactive”.

**Q.** For `CC1Cc2nc(SCC(=O)N3CCOCC3)n(-c3ccccc3)c(=O)c2S1` (centres undefined), which outcome is on record?
**A.** Its outcome is “inactive”.

**Q.** Which outcome does the source give for `COc1cc(/C=C(\CC(=O)O)c2nc3ccccc3s2)ccc1OCC(=O)Nc1ccccc1F` here?
**A.** Its outcome is “inactive”.

**Q.** With `CC(C)(C)c1ccccc1NC(=O)CN1C(=O)NC2(CCCCCC2)C1=O` as the compound, how does the outcome read?
**A.** Its outcome is “inactive”.

**Q.** Which outcome does the source give for `CC(=O)Nc1ccc(-c2csc(NC(=O)CN3C(=O)NC4(CCCC4)C3=O)n2)cc1` here?
**A.** The outcome was “inactive”.

**Q.** For `O=C(NC1CCN(Cc2ccccc2)CC1)c1cc(S(=O)(=O)N2CCOCC2)ccc1Cl`, which outcome is on record?
**A.** Its outcome is “inactive”.

**Q.** Which outcome does the source give for `Cn1c(CC(=O)NN)c(Sc2ccccc2)c2ccccc21` here?
**A.** Its outcome is “inactive”.

**Q.** Which outcome does the source give for `COc1cc(/C=C(\C#N)C(=O)c2c[nH]c3ccccc23)cc(OC)c1O` here?
**A.** The outcome was “inactive”.

**Q.** Which outcome does the source give for `CCCOc1cc(N(CC)CC)ccc1/C=C(/C#N)c1nc2ccc(C)cc2[nH]1` here?
**A.** Its outcome is “inactive”.

**Q.** For `O=C(Nc1ccn(CCCNC2CCN(Cc3ccccc3)CC2)c(=O)n1)OCc1ccccc1`, which outcome is on record?
**A.** The outcome was “inactive”.

**Q.** For `Clc1ccc(N(CC2CO2)CC2CO2)cc1` (centres undefined), which outcome is on record?
**A.** Its outcome is “inactive”.

**Q.** With `CC1=C(C(=O)N(C)C)CC(CC(=O)NCc2cccc3ccccc23)C(=O)N1CCCN1CCCC1=O` (centres undefined) as the compound, how does the outcome read?
**A.** The outcome was “inactive”.

**Q.** With `Cc1cccc(NC(=O)CN2CCN(C(=O)CN3C(=O)NC4(CC(C)CC(C)(C)C4)C3=O)CC2)c1C` (centres undefined) as the compound, how does the outcome read?
**A.** The outcome was “inactive”.

**Q.** Which outcome does the source give for `CCOc1ccc2c(c1)C(C)=CC(C)(C)N2S(=O)(=O)c1ccc(F)cc1` here?
**A.** The outcome was “inactive”.

**Q.** For `COc1ccc2c(c1)C(O)C(CO)C(C(=O)O)C2` (centres undefined), which outcome is on record?
**A.** The outcome was “inactive”.

**Q.** For `COc1ccc(S(=O)(=O)N2CC[C@@H]3[C@@H](CO)N(C)c4ccc(-c5ccc(F)cc5)cc4[C@@H]32)cc1`, which outcome is on record?
**A.** The outcome was “inactive”.

**Q.** Which outcome does the source give for `O=C(Cc1ccccn1)NCC[C@H]1CC[C@H](NC(=O)Nc2ccc(C(F)(F)F)cc2)[C@H](CO)O1` here?
**A.** The outcome was “inactive”.

**Q.** Which outcome does the source give for `Fc1ccc2nc(C3CCN(Cc4nc(CC5CC5)no4)CC3)[nH]c2c1` here?
**A.** The outcome was “inactive”.

**Q.** With `N#C/C(=C(/O)c1ccc(Br)s1)c1nc2ccccc2[nH]1` as the compound, how does the outcome read?
**A.** Its outcome is “inactive”.

**Q.** Which outcome does the source give for `CCOC(=O)N1CCN(S(=O)(=O)c2ccc3c(c2)C(C)C(=O)N3)CC1` (centres undefined) here?
**A.** The outcome was “inactive”.

**Q.** With `Cc1cc2oc(C(=O)NCCc3ccc(S(N)(=O)=O)cc3)c(C)c2cc1C` as the compound, how does the outcome read?
**A.** Its outcome is “inactive”.

**Q.** With `COc1ccccc1C1CC(=O)Nc2cc3c(cc21)OCCO3` (centres undefined) as the compound, how does the outcome read?
**A.** The outcome was “inactive”.

**Q.** With `CCOc1ccccc1NC(=O)CC1SC(=N)N(c2ccccc2)C1=O` (centres undefined) as the compound, how does the outcome read?
**A.** Its outcome is “inactive”.

**Q.** Which outcome does the source give for `O=S1(=O)c2ccc(Br)cc2N2CCC[C@H]2CN1Cc1ccccc1` here?
**A.** Its outcome is “inactive”.

**Q.** With `O=C(CC1Sc2ccccc2NC1=O)NNc1cccc(Cl)c1Cl` (centres undefined) as the compound, how does the outcome read?
**A.** Its outcome is “inactive”.

**Q.** With `CC(=O)OC1CCC2(C)C(=CCC3C2CCC2(C)C3CC3ON=C(C)C32)C1` (centres undefined) as the compound, how does the outcome read?
**A.** Its outcome is “inactive”.

**Q.** With `Cc1ccc(S(=O)(=O)N2C[C@H]3[C@H]4C(=O)N(C)C(=O)[C@H]4CC(=O)[C@H]3[C@@H]2c2ccccc2F)cc1` as the compound, how does the outcome read?
**A.** Its outcome is “inactive”.

**Q.** Which outcome does the source give for `CCCNC(=O)N1C[C@@H]2[C@H](c3ccccc31)[C@H](CO)N2Cc1ccc(OC)cc1` here?
**A.** Its outcome is “inactive”.

**Q.** With `NS(=O)(=O)c1cc(Cl)c(Cl)c(S(N)(=O)=O)c1` as the compound, how does the outcome read?
**A.** Its outcome is “inactive”.

**Q.** Which outcome does the source give for `CC(C)NC(=O)NC(=O)COC(=O)c1ccc(S(=O)(=O)Nc2ccccc2)cc1` here?
**A.** The outcome was “inactive”.

**Q.** For `COc1ccc(CC(=O)NC(c2ccccc2)c2ccc(C)cc2)c(OC)c1` (centres undefined), which outcome is on record?
**A.** The outcome was “inactive”.

**Q.** Which outcome does the source give for `Cc1cc(-c2ccccc2)nc(N(C)NC(=O)C2CC2)c1S(C)(=O)=O` here?
**A.** The outcome was “inactive”.

**Q.** For `COc1ccc(C(=O)c2cc([N+](=O)[O-])ccc2N2CCN(C)CC2)cc1`, which outcome is on record?
**A.** The outcome was “inactive”.

**Q.** For `O=C(COC(=O)c1cc([N+](=O)[O-])ccc1N1CCOCC1)Nc1c(Cl)cccc1Cl`, which outcome is on record?
**A.** The outcome was “inactive”.

**Q.** For `CCc1cccc(NC(=O)COC(=O)c2cc([N+](=O)[O-])ccc2N2CCOCC2)c1`, which outcome is on record?
**A.** The outcome was “inactive”.

**Q.** Which outcome does the source give for `C[C@@H]1CN([C@H](C)CO)S(=O)(=O)c2ccc(/C=C/c3ccccc3)cc2O[C@H]1CN(C)C(=O)NC1CCCCC1` here?
**A.** The outcome was “inactive”.

**Q.** Which outcome does the source give for `COc1cccc(/C=N/NC(=O)C(=O)N/N=C/c2cccc(OC)c2O)c1O` here?
**A.** Its outcome is “inactive”.

**Q.** For `C#CCN(C)CCCOc1ccc(Cl)cc1Cl`, which outcome is on record?
**A.** Its outcome is “inactive”.

**Q.** For `CC(C)Nc1nc(Nc2ccc(C#N)cc2)c2sccc2n1`, which outcome is on record?
**A.** Its outcome is “inactive”.

**Q.** For `CCCCNc1cc(C(=O)O)cc(S(N)(=O)=O)c1Oc1ccccc1`, which outcome is on record?
**A.** Its outcome is “inactive”.

**Q.** Which outcome does the source give for `CC[N+]1(CC)CC2=Cc3ccccc3CC2C1` (centres undefined) here?
**A.** The outcome was “inactive”.

**Q.** With `Cc1ccc2c(CN3CCN(S(=O)(=O)c4ccc(Cl)cc4)CC3)cc(=O)oc2c1C` as the compound, how does the outcome read?
**A.** The outcome was “inactive”.

**Q.** For `C#Cc1ccc(NC(=O)C2(C)CCN2C(=O)c2cc(C)n(C)n2)cc1` (centres undefined), which outcome is on record?
**A.** The outcome was “inactive”.

**Q.** With `CCN1C(=O)c2cccc3c(N)ccc(c23)C1=O` as the compound, how does the outcome read?
**A.** Its outcome is “inactive”.

**Q.** Which outcome does the source give for `Cn1c(NCc2ccccc2F)nc2cc(-c3ccsc3)sc2c1=O` here?
**A.** Its outcome is “inactive”.

**Q.** With `Nc1ccc(-c2c3ccc(=O)cc-3oc3cc(O)ccc23)cc1C(=O)O` as the compound, how does the outcome read?
**A.** The outcome was “inactive”.

**Q.** Which outcome does the source give for `Cc1cc2oc(=O)cc(-c3ccccc3)c2c(C)c1-c1ccc(O)cc1` here?
**A.** The outcome was “inactive”.
